This is a sample that favours compounds with a hit; in the whole collection about 1.5% have one here.
FEN1 inh-1 = qHTS Assay for the Inhibitors of Human Flap endonuclease 1 (FEN1) | P39748 | Recombinant FEN1 flap cleavage, fluorescence, 15 min | Potency, µM (series often up to 114 µM), usual class: inhibitors | 390,000 tested, 0.35% active | AID 588795, 2011; note: nearly all actives have a fitted effect of over 65% in size
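Concentration–response screening of FEN1 (10 nM): 15 min compound preincubation at room temperature, reaction started with 50 nM substrate and read at 0 and 15 min. Corrected, normalized data were fitted by a four-parameter Hill equation.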
BLM helicase inh = qHTS Assay for Inhibitors of Bloom's syndrome helicase (BLM). RecQ-like DNA helicase BLM (Homo sapiens), P54132. 350,000 tested, 0.2% active. Potency, µM (highest dose often 56.1 µM), hits mostly inhibitors. recombinant BLM DNA unwinding, fluorescence dequenching. AID 2528, 2010; note: nearly all actives have a fitted effect of over 35% in size
KAT2A inh = qHTS Assay for Inhibitors of GCN5L2. Potency, µM (titrated, usually from 58.9 µM), actives largely listed as inhibitors. 390,000 tested, 0.21% active. GCN5L2 HAT assay, ThioGlo1 CoA-SH fluorescence. Histone acetyltransferase KAT2A (Homo sapiens), Q92830
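GCN5L2 (20nM final) in 50mM HEPES, 0.1mM EDTA pH 7.5, 0.01% Tween-20 was preincubated 15 min at room temperature with compound, then given ThioGlo1 (50uM), H3(1-25) peptide (75uM) and acetyl-CoA (70uM); CoA-thiol fluorescence (Ex340/Em540) was read at 0 and 20 min.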
RECQ1 helicase = qHTS Assay for Inhibitors of RecQ-Like Dna Helicase 1 (RECQ1); ATP-dependent DNA helicase Q1 (Homo sapiens), P46063; RECQ1 DNA unwinding, red fluorescence kinetic read; Potency, µM (top dose mostly 57.3 µM), most hits filed as inhibitors; 240,000 tested, 0.54% active; AID 2549, 2010; note: nearly all actives have a fitted effect of over 30% in size
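50 nM RECQ1T1 preincubated 15 min with compound in Tris pH 8.0 buffer with MgCl2, DTT, Tween-20 and 2.5 ug/ml poly(dI-dC); started with 200 nM TAMRA/BHQ-2 forked duplex and 2 mM ATP. Unwinding read as fluorescence (525/598 nm), two reads 2 h apart.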
PI5P4K alpha inh = qHTS for Inhibitors of phosphatidylinositol 5-phosphate 4-kinase (PI5P4K); Phosphatidylinositol 5-phosphate 4-kinase type-2 alpha (Homo sapiens), P48426; PI5P4Kalpha enzyme, ADP-Glo luminescence, 60 min; hits give low values; max response, %; 330,000 tested, 1.2% active; active = max response of -50% or lower; inconclusive = between -30% and -50%; inactive = -30% or higher; note: value at the top dose of about 77 µM
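Compounds were pin-transferred onto PI5P4Kalpha and substrate in HEPES pH 7.4 buffer with EGTA, CHAPS and 5% DMSO. ATP (5 microM final) started the reaction, which ran 60 minutes at room temperature before ADP-Glo detection.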
APEX1 inh = qHTS Assay for Inhibitors of the Human Apurinic/apyrimidinic Endonuclease 1 (APE1) | recombinant APE1, TAMRA/BHQ-2 abasic DNA cleavage fluorescence | Potency, µM (highest dose often 65.8 µM), hits mostly inhibitors | 350,000 tested, 0.35% active | AID 2517, 2012; note: nearly all actives have a fitted effect of over 55% in size
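Kinetic fluorescence read (525 ex/598 em nm, three reads 60 s apart) of AP-site incision; signal = third minus first read. Enzyme 0.75 nM, dual-labelled THF duplex 50 nM, compound preincubation 15 min RT.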
FEN1 inh-2 = qHTS Assay for the Inhibitors of FEN1: Confirmatory Assay for Cherry-picked Compounds. shares compounds with FEN1 inh-1. FEN1 flap cleavage, TAMRA/BHQ2 fluorogenic DNA substrate. Potency, µM, hits mostly inhibitors. 880 tested, 79% active. AID 720498, 2013; note: nearly all actives have a fitted effect of over 60% in size
A number is an active result; - = inactive; ? = inconclusive; . = no result given; [ ] = remark or other dose. Unless noted, calls come from the whole dose curve; as a rule, active = well fitted curve in the direction sought with a large enough effect; inconclusive = small, poorly fitted or top-dose-only effect, or another doubt; inactive = no such curve, though single readings can be large; an effect the other way counts as inactive or inconclusive.

SMILES	FEN1 inh-1	BLM helicase inh	KAT2A inh	RECQ1 helicase	PI5P4K alpha inh	APEX1 inh	FEN1 inh-2
O=c1c2ccccc2nc2sc(Nc3ccc4c(c3)CNC4)nn12	.	.	.	.	.	.	37.9
Cc1cc(=O)c2c(o1)C(=O)c1occc1C2=O	50.1µM	.	.	.	?	.	?
COc1cc(O)c(C(C)=O)c(CC(=O)O)c1	22.4µM	-	-	?	-	8.91µM	60.1
Nc1ccc(Br)c2cccnc12	?	-	-	-	-	-	67.5
O=c1nc2c(O)cccn2c2c1c(=O)[nH]c1ccccc12	56.2µM	7.94µM	?	-	-58.2	-	33.8
NC1=C(c2ccc([N+](=O)[O-])cc2)C(=O)CO1	-	-	-	-	-	-	.
CCCCc1nc2c(c3c1C[C@H](C)OC3)CN(S(=O)(=O)c1ccc(C#N)cc1)CC2	.	-[12.4 µM]	.	-[11.5 µM]	.	-[12.4 µM]	.
O=C(CSc1nc2ccsc2c(=O)n1CC1CCC(C(=O)O)CC1)c1ccc(F)cc1 (stereo not drawn)	-	-	-	-	-	-	.
COc1cc(/C=C(\C#N)c2nc3ccc(C)cc3[nH]2)cc([N+](=O)[O-])c1O	50.1µM	-	-	-	-88.0	?	?
CN(C)CCCNc1ncnc2ccc(-c3ccc4c(c3)OCO4)cc12	.	.	.	.	.	.	30.1
CC1Cc2ccccc2N1C(=O)CN1CCN(S(=O)(=O)c2ccc3c(c2)OCCCO3)CC1 (stereo not drawn)	.	.	.	.	-	.	.
Nc1cc(S(=O)(=O)O)cc([N+](=O)[O-])c1O	?	-	-	-	-	-	?
O=S(=O)(c1ccc(F)cc1)N1CCN(c2nc(-c3ccccc3)nc3ccccc23)CC1	-	.	.	.	.	.	.
CCCCN1CC[C@H]2C=CC[C@@H](C(=O)NCc3cccnc3)[C@H]2C1=O	-	.	.	.	.	.	.
O=c1oc2c(CN3CCOCC3)c(O)ccc2cc1-c1ccc(Cl)cc1	-	-	?	.	.	.	.
O=C(NN1C(=O)/C(=C/c2ccc(O)cc2)SC1=S)c1cccc(O)c1	-	-	-	.	-	-	?
Cc1nn(-c2ccccc2)c2c1C(c1ccc(O)c(O)c1)N1C(=N2)C(Nc2ccccc2)=Nc2ccccc21 (stereo not drawn)	-	-	-	-	-	-	.
CCc1ccc(N=C2NC(=O)/C(=C/c3cc(Br)c(OCC(=O)O)c(OC)c3)S2)cc1	50.1µM	-	?	.	-96.8	-	75.7
CCN(CC)CCNc1cccc2sc3ccccc3c(=O)c12	.	.	.	.	-	.	.
CCCCNC(=O)c1ccc2nc(-c3cccs3)c(-c3cccs3)nc2c1	-	.	.	.	.	.	.
O=c1[nH]c(SCc2ccccc2)ncc1S(=O)(=O)c1ccccc1	-	.	.	.	.	.	.
NCCCCNc1ncnc2ccc(-c3ccc4c(c3)OCO4)cc12	.	.	.	.	.	.	30.1
CC(C)(C)n1ncc2c(=O)n(Cc3c(F)ccc(Cl)c3Cl)cnc21	-	.	.	.	.	-	.
CCCCCCCCCCCCCC[n+]1ccc(C)cc1	.	-	-	.	.	.	.
COc1ccc(-n2nc3c(N4CCCC(C(=O)NCc5ccc(C)cc5)C4)nnc(C)c3c2C)cc1 (stereo not drawn)	?	-	-	.	.	.	.
SMILES	FEN1 inh-1	BLM helicase inh	KAT2A inh	RECQ1 helicase	PI5P4K alpha inh	APEX1 inh	FEN1 inh-2
CCC(CC)=NNc1ccc([N+](=O)[O-])cc1[N+](=O)[O-]	-	-	-	-	-	-	.
O=C1C=C(NCCc2cc(Br)c(O)c(Br)c2)C(=O)c2ncccc21	44.7µM	.	.	.	-73.8	.	60.1
NCCNc1ncnc2ccc(-c3ccc4c(c3)OCO4)cc12	.	.	.	.	.	.	26.9
CCCCCCCCCCCCCCCC(=O)O	.	-	-	.	.	.	.
Brc1cccc[n+]1C/C=C/C[n+]1ccccc1Br	-	.	.	.	.	.	.
O=C(N/N=C/c1cn(Cc2cccc(F)c2)c2ccccc12)c1cc(O)cc(O)c1	22.4µM	-	-	.	-104.3	1.5µM	60.1
CCOC(=O)c1c(O)c(O)c(C(=O)OCC)n1-c1ccccc1	17.8µM	-	-	-	-	-	9.53
CCOc1ccc(/C=C/c2nc(C#N)c(NCCc3ccccc3)o2)cc1	-	-	-	.	.	.	.
CCCC(=O)NCCc1c2n(c3ccc(OC)cc13)Cc1ccccc1-2	.	.	.	-	.	?	.
Cc1ccc(NC(=O)c2cc(-n3cnnc3)ccc2Cl)cc1	-	-	-	-	.	-	.
CCN(CCN(C)Cl)/[N+]([O-])=N/Oc1ccc([N+](=O)[O-])cc1[N+](=O)[O-]	-	.	.	.	.	.	.
Nc1cccc2c(O)cc(S(=O)(=O)O)cc12	8.91µM	.	.	.	-88.5	.	42.6
CC(C)N1CCc2c(sc(NC(=O)C3CC3)c2-c2nc3ccccc3s2)C1	.	.	.	.	.	.	15.1
Cc1cc(O)c(C(C)(C)C)cc1Sc1cc(C(C)(C)C)c(O)cc1C	.	.	.	-	.	-	.
C(=Nc1cnc2ccccc2c1)c1ccncc1	-	.	.	.	.	.	.
CN(C)CCCN1C(=O)c2cccc3cccc(c23)C1=O	?	-	-	.	-	-	67.5
CCOC(=O)C1C(c2ccc(O)c(OC)c2)NC(=O)NC1(O)C(F)(F)F (stereo not drawn)	-	-	-	.	-	-	.
CC(C)Sc1nnc2c3ccccc3n(C)c2n1	-	.	.	.	.	.	.
NC(N)=Nc1nc(-c2ccccc2)c2ccccc2n1	?	-	-	-	-	-	?
Cc1cc(C)c2c(=N)c3ccccc3n(CCCCCCCCn3c4ccccc4c(=N)c4c(C)cc(C)nc43)c2n1	7.08µM	.	.	.	-66.5	.	5.36
C=C1CCC(O)C/C1=C/C=C1\CCC[C@]2(C)[C@@H]([C@H](C)/C=C/[C@H](C)C(C)C)CC[C@@H]12 (stereo partly drawn)	.	-	-	.	.	.	.
COCCn1c(=S)[nH]c2cc(C(=O)NC(C)C)ccc2c1=O	-	-	-	-	-	-	.
COc1c(OC)c2[nH]c(=O)cc3c4ccccc4n(c1=O)c23	-	.	-	.	-	-	.
Cc1ccc(NC(=O)C(c2ccc(Cl)cc2)N2CCOCC2)cc1 (stereo not drawn)	-	-	-	-	-	-	.
CCN1/C(=C/c2ccc3cc(C)ccc3[n+]2CC)Sc2cc(C)ccc21	?	-	-	?	-	-	7.57
CC(=O)Oc1cc(C(=O)OCC(=O)N2CCc3ccccc3C2)cc(OC(C)=O)c1OC(C)=O	25.1µM	.	-	.	-	5.32µM	23.9
C=C1C=C(C)n2ncc(C(=O)NCCCCCC)c2N1	-	.	.	.	.	.	.

Screening data (PubChem BioAssay)
